Results filed as inconclusive are left out. A call without a number means that no potency is given here. A number with no mark means an inactive call. Active and inactive are the calls of the source. Calls come from the whole dose curve; as a rule, active = well fitted inhibition curve with a large enough effect; inconclusive = small, poorly fitted or top-dose-only effect; inactive = flat fitted curve, though single readings scatter.
Columns and labels:
[1] = qHTS profiling for inhibitors of Plasmodium falciparum proliferation (AID 504749); note: nearly all actives have a fitted effect of over 60% in size; conditions: P. falciparum in erythrocytes, SYBR Green DNA, 72 h
Procedure, shortened: (§1)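 Parasite proliferation within erythrocytes, 72 h exposure. Endpoint: SYBR Green I fluorescence after overnight lysis at room temperature. Controls: 0.29 uM artemisinin, DMSO.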

3D7 = assay: as above; conditions: P. falciparum in erythrocytes, SYBR Green DNA, 72 h; series mostly up to 28.7 µM
Procedure, shortened: as §1

7G8 = assay: as above; conditions: P. falciparum in erythrocytes, SYBR Green DNA, 72 h; series mostly up to 28.7 µM
Procedure, shortened: as §1

AA1029 = assay: as above; conditions: P. falciparum in erythrocytes, SYBR Green DNA, 72 h; series mostly up to 28.7 µM
Procedure, shortened: as §1

AS120 = assay: as above; conditions: P. falciparum in erythrocytes, SYBR Green DNA, 72 h; series mostly up to 28.7 µM
Procedure, shortened: as §1

ATS189 = assay: as above; conditions: P. falciparum in erythrocytes, SYBR Green DNA, 72 h; series mostly up to 28.7 µM
Procedure, shortened: as §1

ATS95 = assay: as above; conditions: P. falciparum in erythrocytes, SYBR Green DNA, 72 h; series mostly up to 28.7 µM
Procedure, shortened: as §1

C2A = assay: as above; conditions: P. falciparum in erythrocytes, SYBR Green DNA, 72 h; series mostly up to 28.7 µM
Procedure, shortened: as §1

CP185 = assay: as above; conditions: P. falciparum in erythrocytes, SYBR Green DNA, 72 h; series mostly up to 28.7 µM
Procedure, shortened: as §1

[2] = at 28.7 µM (top of the series), parasite line A
[3] = at 28.7 µM (top of the series), parasite line B
[4] = at 12.8 µM (top of the series), parasite line A
[5] = at 12.8 µM (top of the series), parasite line B
Potency is the fitted concentration of half-maximal effect.

SMILES	activity, negative = inhibition [1, 2] [%]	activity, negative = inhibition [1, 3] [%]	Potency (3D7)	Potency (7G8)	Potency (AA1029)	Potency (AS120)	Potency (ATS189)	Potency (ATS95)	Potency (C2A)	Potency (CP185)	activity, negative = inhibition [1, 4] [%]	activity, negative = inhibition [1, 5] [%]
O=C(O)Cc1csc(-c2ccc(Cl)cc2)n1	1.5	8.07	inactive	inactive	inactive	inactive	inactive	inactive	inactive	inactive		
O=C(O)C(Cc1cc(I)c(O)c(I)c1)c1ccccc1 (stereo not given)	-3.64	7.72	inactive	inactive	inactive	inactive	inactive	inactive	inactive	inactive		
CCCCNC(=O)NS(=O)(=O)c1ccc(N)cc1	5.61	12.3	inactive	inactive	inactive	inactive	inactive	inactive	inactive	inactive		
CCCCCCCCOc1ccc(C(=O)c2ccccc2)c(O)c1	16.4	14.5	inactive	inactive	inactive	inactive	inactive	inactive	inactive	inactive		
O=S(=O)(O)c1ccc(O)cc1	4.42	-3.84	inactive	inactive	inactive	inactive	inactive	inactive	inactive	inactive		
N=C(N)N1CCc2ccccc2C1	15.6	0.433	inactive	inactive	inactive	inactive	inactive	inactive	inactive	inactive		
NS(=O)(=O)c1ccc(Cl)c(S(N)(=O)=O)c1	8.67	14.1	inactive	inactive	inactive	inactive	inactive	inactive	inactive	inactive		
FC(F)(F)C(F)(F)C(F)(F)C(F)(F)C(F)(F)C(F)(F)C(F)(F)C(F)(F)Br	2.77	-1.15	inactive	inactive	inactive	inactive	inactive	inactive	inactive	inactive		
NS(=O)(=O)c1cc(C(=O)O)cc(N2CCCC2)c1Oc1ccccc1			inactive	inactive	inactive	inactive	inactive	inactive	inactive	inactive	5.58	15.6
CCCCCCCCCCCCCC(=O)OC(C)C	2.55	10.9	inactive	inactive	inactive	inactive	inactive	inactive	inactive	inactive		
CC(=O)OC[C@H]1O[C@@H](n2ncc(=O)[nH]c2=O)[C@H](OC(C)=O)[C@@H]1OC(C)=O	3.78	0.953	inactive	inactive	inactive	inactive	inactive	inactive	inactive	inactive		
Cc1ccc(S(=O)(=O)NC(=O)NC2CCCC2)cc1	11.1	9.92	inactive	inactive	inactive	inactive	inactive	inactive	inactive	inactive		
CNCCc1ccccn1			inactive	inactive	inactive	inactive	inactive	inactive	inactive	inactive	6.01	8.04
Nc1ccc(S(=O)(=O)Nc2cnc3ccccc3n2)cc1	-3.4	-11.6	inactive	inactive	inactive	inactive	inactive	inactive	inactive	inactive		
COc1cc(C(=O)N2CCCCCCC2)cc(OC)c1OC	22.3	22.7	inactive	inactive	inactive	inactive	inactive	inactive	inactive	inactive		
Cc1c[nH]c2ccccc12	-2.76	2.47	inactive	inactive	inactive	inactive	inactive	inactive	inactive	inactive		
COP(=O)(OC)OC(c1ccc(Cl)cc1)P(=O)(OC)OC (stereo not given)	10.6	-3.59	inactive	inactive	inactive	inactive	inactive	inactive	inactive	inactive		
C/C=C/c1ccc(O)c(OC)c1	3.92	-10.3	inactive	10 µM (active)	inactive	inactive	inactive	inactive	inactive	inactive		
OCc1ccccn1	7.68	8.75	inactive	inactive	inactive	inactive	inactive	inactive	inactive	inactive		
CC(=O)NO	-5.99	17.5	inactive	inactive	inactive	inactive	inactive	inactive	inactive	inactive		

Reference: PubChem BioAssay (NCATS)
